Laboratory results published in the supplement of paper PMC10077471.
In all, about 1,900 compounds were measured (“excess over highest single agent (ExcessHSA) synergy score, 6x6 matrix”: median about -83, lowest 2% from about -370 on). The sample as a whole holds a higher share of the lowest values than the screen did.

system: NCI-H446; test: excess over highest single agent (ExcessHSA) synergy score, 6x6 matrix; higher = less synergy (more negative = stronger synergy); details: 72 h; CellTiter-Glo viability

Compound	excess over highest single agent
Cc1cc(OCCCc2c(C(=O)O)n(Cc3cccnc3)c3c(-c4c(COc5ccc(N6CCN([S+](C)(=O)[O-])CC6)cc5)nn(C)c4C)cccc23)cc(C)c1Cl + Cc1sc2c(c1C)C(c1ccc(Cl)cc1)=N[C@@H](CC(=O)OC(C)(C)C)c1nnc(C)n1-2 [NCGC00250412-19]	-31.2
CNC(=O)c1ccc(N2C(=S)N(c3cnc(C#N)c(C(F)(F)F)c3)C(=O)C23CCC3)cc1F + Cc1sc2c(c1C)C(c1ccc(Cl)cc1)=N[C@@H](CC(=O)OC(C)(C)C)c1nnc(C)n1-2 [NCGC00250412-19]	-9.84
Cn1c(=O)c(-c2c(Cl)cccc2Cl)cc2cnc(Nc3cccc(C(=O)O)c3)nc21 + Cc1sc2c(c1C)C(c1ccc(Cl)cc1)=N[C@@H](CC(=O)OC(C)(C)C)c1nnc(C)n1-2 [NCGC00250412-19]	-131
COc1ccc2c(c1)CC[C@H](CN(C)CC(=O)O)[C@@H]2c1ccccc1 + Cc1sc2c(c1C)C(c1ccc(Cl)cc1)=N[C@@H](CC(=O)OC(C)(C)C)c1nnc(C)n1-2 [NCGC00250412-19]	-220
Cc1cc(=O)c2c(O)c3c(O)cc(=O)c4c3c3c(cc(O)c1c23)C(C)(C)C=4O + Cc1sc2c(c1C)C(c1ccc(Cl)cc1)=N[C@@H](CC(=O)OC(C)(C)C)c1nnc(C)n1-2 [NCGC00250412-19]	-128
CN1CCN(c2ncc(-c3cc(Cl)cc(Cl)c3Cl)c(N)n2)CC1 + Cc1sc2c(c1C)C(c1ccc(Cl)cc1)=N[C@@H](CC(=O)OC(C)(C)C)c1nnc(C)n1-2 [NCGC00250412-19]	-219
CNC(=O)c1ccc(N2C(=S)N(c3ccc(C#N)c(C(F)(F)F)c3)C(=O)C23CCC3)cc1F + Cc1sc2c(c1C)C(c1ccc(Cl)cc1)=N[C@@H](CC(=O)OC(C)(C)C)c1nnc(C)n1-2 [NCGC00250412-19]	-51.1
CN(C)Cc1c(C(=O)NCCOc2ccc(C(=O)NO)cc2)oc2ccccc12 + Cc1sc2c(c1C)C(c1ccc(Cl)cc1)=N[C@@H](CC(=O)OC(C)(C)C)c1nnc(C)n1-2 [NCGC00250412-19]	-152
CC1=C(C(=O)Nc2cc3cn[nH]c3cc2F)C(c2ccc(Cl)cc2F)N=C(c2ccnc(Cl)c2)N1 (centres undefined) + Cc1sc2c(c1C)C(c1ccc(Cl)cc1)=N[C@@H](CC(=O)OC(C)(C)C)c1nnc(C)n1-2 [NCGC00250412-19]	-142
COc1ncc(-c2ccc3nccc(-c4ccnnc4)c3c2)cc1NS(=O)(=O)c1ccc(F)cc1F + Cc1sc2c(c1C)C(c1ccc(Cl)cc1)=N[C@@H](CC(=O)OC(C)(C)C)c1nnc(C)n1-2 [NCGC00250412-19]	-259
Cc1ccccc1-n1c(Cn2nc(-c3cccc(O)c3)c3c(N)ncnc32)nc2cccc(C)c2c1=O + Cc1sc2c(c1C)C(c1ccc(Cl)cc1)=N[C@@H](CC(=O)OC(C)(C)C)c1nnc(C)n1-2 [NCGC00250412-19]	-224
O=C(O)c1ccc2cc(-c3ccc(O)c(C45CC6CC(CC(C6)C4)C5)c3)ccc2c1 + Cc1sc2c(c1C)C(c1ccc(Cl)cc1)=N[C@@H](CC(=O)OC(C)(C)C)c1nnc(C)n1-2 [NCGC00250412-19]	-225
CCn1c(-c2nonc2N)nc2cncc(CNC3CCNCC3)c21 + Cc1sc2c(c1C)C(c1ccc(Cl)cc1)=N[C@@H](CC(=O)OC(C)(C)C)c1nnc(C)n1-2 [NCGC00250412-19]	51.1
CO[C@H]1C[C@@H]2CC[C@@H](C)[C@@](O)(O2)C(=O)C(=O)N2CCCC[C@H]2C(=O)O[C@H]([C@H](C)C[C@@H]2CC[C@@H](OCCO)[C@H](OC)C2)CC(=O)[C@H](C)/C=C(\C)[C@@H](O)[C@@H](OC)C(=O)[C@H](C)C[C@H](C)/C=C/C=C/C=C/1C + Cc1sc2c(c1C)C(c1ccc(Cl)cc1)=N[C@@H](CC(=O)OC(C)(C)C)c1nnc(C)n1-2 [NCGC00250412-19]	-598
CS[C@H]1SC[C@H]2C(=O)N(C)[C@@H](C(C)C)C(=O)OC[C@@H](NC(=O)c3cnc4ccccc4n3)C(=O)N[C@@H](C)C(=O)N(C)[C@@H]1C(=O)N(C)[C@@H](C(C)C)C(=O)OC[C@@H](NC(=O)c1cnc3ccccc3n1)C(=O)N[C@@H](C)C(=O)N2C + Cc1sc2c(c1C)C(c1ccc(Cl)cc1)=N[C@@H](CC(=O)OC(C)(C)C)c1nnc(C)n1-2 [NCGC00250412-19]	15.3
C=CC[C@@H]1/C=C(\C)C[C@H](C)C[C@H](OC)[C@H]2O[C@@](O)(C(=O)C(=O)N3CCCC[C@H]3C(=O)O[C@H](/C(C)=C/[C@@H]3CC[C@@H](O)[C@H](OC)C3)[C@H](C)[C@@H](O)CC1=O)[C@H](C)C[C@@H]2OC + Cc1sc2c(c1C)C(c1ccc(Cl)cc1)=N[C@@H](CC(=O)OC(C)(C)C)c1nnc(C)n1-2 [NCGC00250412-19]	-143
Cc1ccc2nc(NC(=O)CSc3nc4c(c(=O)n3-c3ccccc3)SCC4)sc2c1 + Cc1sc2c(c1C)C(c1ccc(Cl)cc1)=N[C@@H](CC(=O)OC(C)(C)C)c1nnc(C)n1-2 [NCGC00250412-19]	84.8

Compound	excess over highest single agent
O=C(c1ccc(Nc2nccc(-c3cc4ccccc4s3)n2)cc1)N1CCC(N2CCCC2)CC1 + Cc1sc2c(c1C)C(c1ccc(Cl)cc1)=N[C@@H](CC(=O)OC(C)(C)C)c1nnc(C)n1-2 [NCGC00250412-19]	-181
N#Cc1cc(NC(=O)Nc2nnc(-c3ccncc3)s2)ccc1-c1cn[nH]c1 + Cc1sc2c(c1C)C(c1ccc(Cl)cc1)=N[C@@H](CC(=O)OC(C)(C)C)c1nnc(C)n1-2 [NCGC00250412-19]	313
O=C(OCC#CCSc1nnc(-c2cccc3ccccc23)o1)c1cc2ccccc2s1 + Cc1sc2c(c1C)C(c1ccc(Cl)cc1)=N[C@@H](CC(=O)OC(C)(C)C)c1nnc(C)n1-2 [NCGC00250412-19]	-169
CO[C@H]1C[C@@H]2CC[C@@H](C)[C@@](O)(O2)C(=O)C(=O)N2CCCC[C@H]2C(=O)O[C@H]([C@H](C)C[C@@H]2CC[C@@H](OP(C)(C)=O)[C@H](OC)C2)CC(=O)[C@H](C)/C=C(\C)[C@@H](O)[C@@H](OC)C(=O)[C@H](C)C[C@H](C)/C=C/C=C/C=C/1C + Cc1sc2c(c1C)C(c1ccc(Cl)cc1)=N[C@@H](CC(=O)OC(C)(C)C)c1nnc(C)n1-2 [NCGC00250412-19]	-543
O=C(O)c1nc(=O)[nH]c(=O)[nH]1 + Cc1sc2c(c1C)C(c1ccc(Cl)cc1)=N[C@@H](CC(=O)OC(C)(C)C)c1nnc(C)n1-2 [NCGC00250412-19]	-48.1
CC(C)(C)OC(=O)CN(Cc1ccc(Cl)cc1)Cc1ccc([N+](=O)[O-])s1 + Cc1sc2c(c1C)C(c1ccc(Cl)cc1)=N[C@@H](CC(=O)OC(C)(C)C)c1nnc(C)n1-2 [NCGC00250412-19]	27
CO[C@H]1C[C@@H]2CC[C@@H](C)[C@@](O)(O2)C(=O)C(=O)N2CCCC[C@H]2C(=O)O[C@H]([C@H](C)C[C@@H]2CC[C@@H](O)[C@H](OC)C2)CC(=O)[C@H](C)/C=C(\C)[C@@H](O)[C@@H](OC)C(=O)[C@H](C)C[C@H](C)/C=C/C=C/C=C/1C + Cc1sc2c(c1C)C(c1ccc(Cl)cc1)=N[C@@H](CC(=O)OC(C)(C)C)c1nnc(C)n1-2 [NCGC00250412-19]	-737
CC(C)n1cnc2c(NCCCCCCNC(=O)OC(C)(C)C)nc(NCCO)nc21 + Cc1sc2c(c1C)C(c1ccc(Cl)cc1)=N[C@@H](CC(=O)OC(C)(C)C)c1nnc(C)n1-2 [NCGC00250412-19]	-65.3
CC[C@@H]1/C=C(\C)C[C@H](C)C[C@H](OC)[C@H]2O[C@@](O)(C(=O)C(=O)N3CCCC[C@H]3C(=O)O[C@H](/C(C)=C/[C@@H]3CC[C@H](Cl)[C@H](OC)C3)[C@H](C)[C@@H](O)CC1=O)[C@H](C)C[C@@H]2OC + Cc1sc2c(c1C)C(c1ccc(Cl)cc1)=N[C@@H](CC(=O)OC(C)(C)C)c1nnc(C)n1-2 [NCGC00250412-19]	-132
O=C(O)[C@]1(Cc2cccc(Nc3nccs3)n2)CC[C@@H](Oc2cccc(Cl)c2F)CC1 + Cc1sc2c(c1C)C(c1ccc(Cl)cc1)=N[C@@H](CC(=O)OC(C)(C)C)c1nnc(C)n1-2 [NCGC00250412-19]	-273
O=C(O)CCNc1cc(N2CCc3ccccc3CC2)nc(-c2ccccn2)n1 + Cc1sc2c(c1C)C(c1ccc(Cl)cc1)=N[C@@H](CC(=O)OC(C)(C)C)c1nnc(C)n1-2 [NCGC00250412-19]	-73
O=C1CSC(=O)N1C(CCc1ccncc1)COc1ccc(-c2cccc([N+](=O)[O-])c2)cc1 (centres undefined) + Cc1sc2c(c1C)C(c1ccc(Cl)cc1)=N[C@@H](CC(=O)OC(C)(C)C)c1nnc(C)n1-2 [NCGC00250412-19]	-96.7
Oc1ccc([C@@H]2Oc3ccc(O)cc3[C@@H]3CCC[C@@H]32)cc1 + Cc1sc2c(c1C)C(c1ccc(Cl)cc1)=N[C@@H](CC(=O)OC(C)(C)C)c1nnc(C)n1-2 [NCGC00250412-19]	-48.9
CCS(=O)(=O)c1cccc(-c2cc(C(=O)NC3CCN(C)CC3)c(C)c3[nH]c4ncc(C)cc4c23)c1 + Cc1sc2c(c1C)C(c1ccc(Cl)cc1)=N[C@@H](CC(=O)OC(C)(C)C)c1nnc(C)n1-2 [NCGC00250412-19]	-197
CN(C)CCOc1cc(-c2cn[nH]c2)ccc1NC(=O)C1COc2ccccc2O1 (centres undefined) + Cc1sc2c(c1C)C(c1ccc(Cl)cc1)=N[C@@H](CC(=O)OC(C)(C)C)c1nnc(C)n1-2 [NCGC00250412-19]	-160
CCOC(=O)N1CCN([N+]([O-])=NOc2ccc([N+](=O)[O-])cc2[N+](=O)[O-])CC1 + Cc1sc2c(c1C)C(c1ccc(Cl)cc1)=N[C@@H](CC(=O)OC(C)(C)C)c1nnc(C)n1-2 [NCGC00250412-19]	-84.4
CO[C@H]1C[C@@H]2CC[C@@H](C)[C@@](O)(O2)C(=O)C(=O)N2CCCC[C@H]2C(=O)O[C@H]([C@H](C)C[C@@H]2CC[C@@H](OC(=O)C(C)(CO)CO)[C@H](OC)C2)CC(=O)[C@H](C)/C=C(\C)[C@@H](O)[C@@H](OC)C(=O)[C@H](C)C[C@H](C)/C=C/C=C/C=C/1C + Cc1sc2c(c1C)C(c1ccc(Cl)cc1)=N[C@@H](CC(=O)OC(C)(C)C)c1nnc(C)n1-2 [NCGC00250412-19]	-419
